Where “and” joins values, the source holds several entries; their conditions need not be identical. Equal values may be shown once. Calls of active or inactive are those of the source. Rule for the calls: active = hit-call score of the fitted dose curve at least 0.9, where 1 is the maximum; inactive = score below 0.9.
Experiment: CCTE_Shafer_MEA_acute_cross_correlation_area: CCTE's Neural Acute Assay for Area of Cross Correlation, Shafer Lab (AID 2284024);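 note: area under pooled inter-electrode spike cross-correlation near zero lag as percent change from own baseline; curves fitted for loss of cross-correlation area so actives lower synchrony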;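 for outcome: rat primary cortical neuron networks on 48-well MEA at DIV 13 or 15 with 40 min exposure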
Procedure, shortened: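 Percent change in well-wide cross-correlation area (window around zero lag) between 40 min baseline and 40 min post-compound recordings, 37 C; rat cortical cultures on MEA at DIV 13 or 15, dosed 0.03-40 uM, wells needing >/= 10 active electrodes.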

SMILES | outcome | AC50
O=c1c(-c2ccc(O)cc2)coc2cc(O)ccc12 | inactive | –
O=C(O)c1ccccc1C(c1ccc(O)cc1)c1ccc(O)cc1 | – | 20 µM (active)
CCc1ccc(CCOc2ccc(CC3SC(=O)NC3=O)cc2)nc1 (stereo not drawn) | inactive | –
OC1CCC(C2CCCCC2)CC1 (stereo not drawn) | inactive | –
CC(C)CCCCCCOC(=O)CCCCC(=O)OCCCCCCC(C)C | inactive | –
CCC(=C(c1ccc(O)cc1)c1ccc(OCCN(C)C)cc1)c1ccccc1 | inactive | –
Cc1cc(CCN2CCN(c3nsc4ccccc34)CC2)cc2c1NC(=O)CC2(C)C | inactive | –
CN(C)C=O | inactive | –
OCCC(F)(F)C(F)(F)C(F)(F)C(F)(F)C(F)(F)C(F)(F)C(F)(F)C(F)(F)F | inactive | –
CN1CCC[C@H]1c1cccnc1 | – | 0.7 µM (active)
CCCOc1sc(C(=O)N2CCC(c3cc(CN)ccc3F)CC2)c(C)c1Br | inactive | –
NC(=O)N(O)[C@@H]1C=C[C@H](Oc2cccc(Oc3ccc(F)cc3)c2)C1 | inactive | –
CC(C)(C)c1cc(C(C)(C)C)c(O)c(C(C)(C)C)c1 | inactive | –
CC#C[C@]1(O)CC[C@H]2[C@@H]3CCC4=CC(=O)CCC4=C3[C@@H](c3ccc(N(C)C)cc3)C[C@@]21C | inactive | –
CC(=O)NC1(c2cccc(F)c2)CCN(CC[C@@]2(c3ccc(Cl)c(Cl)c3)CN(c3ccccc3)C(=O)CO2)CC1 | – | 1.03 µM (active)
Oc1cc2ccccc2c2ccccc12 | inactive | –
CCCCCCCCCCCCN1CCCC1=O | inactive | –
CN1CCN(c2ccccc2/C=C2\SCCN(c3ccc(Cl)c(Cl)c3)C2=O)CC1 | inactive | –
CC[C@H](c1ccc(O)cc1)[C@@H](CC)c1ccc(O)cc1 | inactive | –
CCCCCCCCCCCCc1ccccc1S(=O)(=O)O | inactive | –
CCCCCCCCCCCCCCCS(=O)(=O)Oc1ccccc1 | inactive | –

Experiment: CCTE_Shafer_MEA_acute_cross_correlation_HWHM: CCTE's Neural Acute Assay for Cross Correlation at Half Width at Half Maximum, Shafer Lab (AID 2284026);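 note: percent change per well from pre-dose baseline in spike cross-correlogram half width; hits are a decrease in cross-correlogram half width relative to DMSO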;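 for outcome: spontaneous network firing of rat primary cortical neurons on multiwell microelectrode arrays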
Procedure, shortened: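 Per-well percent change in cross-correlogram half width at half maximum, derived from 40-min recordings before and after compound (0.03-40 uM) at 37 C. Cultures were rat cortical neurons, DIV 13 or 15, with adaptive spike detection at 8x rms.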

SMILES | AC50 | outcome
O=c1c(-c2ccc(O)cc2)coc2cc(O)ccc12 | 24.4 µM (active) | –
O=C(O)c1ccccc1C(c1ccc(O)cc1)c1ccc(O)cc1 | – | inactive
CCc1ccc(CCOc2ccc(CC3SC(=O)NC3=O)cc2)nc1 (stereo not drawn) | – | inactive
OC1CCC(C2CCCCC2)CC1 (stereo not drawn) | 30 µM (active) | –
CC(C)CCCCCCOC(=O)CCCCC(=O)OCCCCCCC(C)C | – | inactive
CCC(=C(c1ccc(O)cc1)c1ccc(OCCN(C)C)cc1)c1ccccc1 | – | inactive
Cc1cc(CCN2CCN(c3nsc4ccccc34)CC2)cc2c1NC(=O)CC2(C)C | 20 µM (active) | –
CN(C)C=O | – | inactive
OCCC(F)(F)C(F)(F)C(F)(F)C(F)(F)C(F)(F)C(F)(F)C(F)(F)C(F)(F)F | – | inactive
CN1CCC[C@H]1c1cccnc1 | – | inactive
CCCOc1sc(C(=O)N2CCC(c3cc(CN)ccc3F)CC2)c(C)c1Br | – | inactive
NC(=O)N(O)[C@@H]1C=C[C@H](Oc2cccc(Oc3ccc(F)cc3)c2)C1 | 10 µM (active) | –
CC(C)(C)c1cc(C(C)(C)C)c(O)c(C(C)(C)C)c1 | – | inactive
CC#C[C@]1(O)CC[C@H]2[C@@H]3CCC4=CC(=O)CCC4=C3[C@@H](c3ccc(N(C)C)cc3)C[C@@]21C | 20 µM (active) and 5.43 µM (active) | –
CC(=O)NC1(c2cccc(F)c2)CCN(CC[C@@]2(c3ccc(Cl)c(Cl)c3)CN(c3ccccc3)C(=O)CO2)CC1 | 20 µM (active) | –
Oc1cc2ccccc2c2ccccc12 | – | inactive
CCCCCCCCCCCCN1CCCC1=O | – | inactive
CN1CCN(c2ccccc2/C=C2\SCCN(c3ccc(Cl)c(Cl)c3)C2=O)CC1 | 3.97 µM (active) | –
CC[C@H](c1ccc(O)cc1)[C@@H](CC)c1ccc(O)cc1 | – | inactive
CCCCCCCCCCCCc1ccccc1S(=O)(=O)O | – | inactive
CCCCCCCCCCCCCCCS(=O)(=O)Oc1ccccc1 | – | inactive

Experiment: CCTE_Shafer_MEA_acute_synchrony_index: CCTE's Neural Acute Assay for Synchrony, Shafer Lab (AID 2284027);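 note: network synchrony index of spontaneous spiking in primary rat cortical neurons on MEAs; fitted for loss of signal so actives lower synchrony relative to DMSO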
Procedure, shortened: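 Spontaneous firing of mature rat cortical networks is captured extracellularly on microelectrode arrays at 37 C, with wells needing ≥10 active electrodes. Each compound (0.03-40 uM) is judged by the change in synchrony index from baseline over 40 min.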

SMILES | AC50 | outcome
O=c1c(-c2ccc(O)cc2)coc2cc(O)ccc12 | 12.2 µM (active) | –
O=C(O)c1ccccc1C(c1ccc(O)cc1)c1ccc(O)cc1 | 7.86 µM (active) | –
CCc1ccc(CCOc2ccc(CC3SC(=O)NC3=O)cc2)nc1 (stereo not drawn) | – | inactive
OC1CCC(C2CCCCC2)CC1 (stereo not drawn) | – | inactive
CC(C)CCCCCCOC(=O)CCCCC(=O)OCCCCCCC(C)C | – | inactive
CCC(=C(c1ccc(O)cc1)c1ccc(OCCN(C)C)cc1)c1ccccc1 | 20.9 µM (active) | –
Cc1cc(CCN2CCN(c3nsc4ccccc34)CC2)cc2c1NC(=O)CC2(C)C | 33.4 µM (active) | –
CN(C)C=O | – | inactive
OCCC(F)(F)C(F)(F)C(F)(F)C(F)(F)C(F)(F)C(F)(F)C(F)(F)C(F)(F)F | – | inactive
CN1CCC[C@H]1c1cccnc1 | – | inactive
CCCOc1sc(C(=O)N2CCC(c3cc(CN)ccc3F)CC2)c(C)c1Br | – | inactive
NC(=O)N(O)[C@@H]1C=C[C@H](Oc2cccc(Oc3ccc(F)cc3)c2)C1 | 10 µM (active) | –
CC(C)(C)c1cc(C(C)(C)C)c(O)c(C(C)(C)C)c1 | 0.167 µM (active) | –
CC#C[C@]1(O)CC[C@H]2[C@@H]3CCC4=CC(=O)CCC4=C3[C@@H](c3ccc(N(C)C)cc3)C[C@@]21C | 16.2 µM (active) and 7.18 µM (active) | –
CC(=O)NC1(c2cccc(F)c2)CCN(CC[C@@]2(c3ccc(Cl)c(Cl)c3)CN(c3ccccc3)C(=O)CO2)CC1 | 9.53 µM (active) | –
Oc1cc2ccccc2c2ccccc12 | – | inactive
CCCCCCCCCCCCN1CCCC1=O | – | inactive
CN1CCN(c2ccccc2/C=C2\SCCN(c3ccc(Cl)c(Cl)c3)C2=O)CC1 | 34 µM (active) | –
CC[C@H](c1ccc(O)cc1)[C@@H](CC)c1ccc(O)cc1 | – | inactive
CCCCCCCCCCCCc1ccccc1S(=O)(=O)O | 33.1 µM (active) | –
CCCCCCCCCCCCCCCS(=O)(=O)Oc1ccccc1 | – | inactive

From PubChem BioAssay (EPA / NIEHS)
